NadD block = inhibitors of S. aureus NadD, primary screen, biochemical, colorimetric, uHTS; Nicotinate-nucleotide adenylyltransferase NadD (Staphylococcus aureus N315); purified NadD enzyme, colorimetric absorbance read-out; inhibition, % at 20 µM; hit rate 0.78% among 360,000; AID 602399, 2012; in the data active = inhibition above about 26%
Rpn11 block = Rpn11 (PSMD14) deubiquitinase inhibitors, primary screen, biochemical, fluorescence polarization, uHTS; 26S proteasome non-ATPase regulatory subunit 14 (Homo sapiens), O00487; human 26S proteasome, Ub4-pepOG fluorescence polarization; 20S core pre-blocked with epoxomicin; inhibition, % at 20 µM; hit rate 0.59% among 360,000; AID 588493, 2011;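 active = inhibition at 20 µM, scaled to each plate's controls, above about 33%, limit read from the data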
Target sequence (O00487 whole entry, looked up): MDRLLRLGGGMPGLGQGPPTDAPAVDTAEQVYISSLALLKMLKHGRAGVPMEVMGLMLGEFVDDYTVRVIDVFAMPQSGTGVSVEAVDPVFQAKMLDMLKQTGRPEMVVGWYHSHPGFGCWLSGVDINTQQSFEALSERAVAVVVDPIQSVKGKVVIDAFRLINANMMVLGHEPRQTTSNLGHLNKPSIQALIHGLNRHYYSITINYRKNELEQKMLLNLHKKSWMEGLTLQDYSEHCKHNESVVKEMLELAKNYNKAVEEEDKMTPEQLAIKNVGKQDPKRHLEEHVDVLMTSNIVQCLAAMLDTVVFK
PP1 counter = PP1-alpha phosphatase inhibitors, primary screen, counter-screen for PP5 inhibitor project, biochemical, fluorescence, OMFP substrate, single point; inhibition, % at 6.7 µM; purified PP1alpha; Serine/threonine-protein phosphatase PP1-alpha catalytic subunit (Homo sapiens), P62136; AID 2235, 2010; hit rate 0.9% among 320,000;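 active = inhibition above the mean inhibition of all tested compounds plus 3 SD, computed separately for each screening campaign, cut at about 15% in these data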
Target sequence (P62136 whole entry, looked up): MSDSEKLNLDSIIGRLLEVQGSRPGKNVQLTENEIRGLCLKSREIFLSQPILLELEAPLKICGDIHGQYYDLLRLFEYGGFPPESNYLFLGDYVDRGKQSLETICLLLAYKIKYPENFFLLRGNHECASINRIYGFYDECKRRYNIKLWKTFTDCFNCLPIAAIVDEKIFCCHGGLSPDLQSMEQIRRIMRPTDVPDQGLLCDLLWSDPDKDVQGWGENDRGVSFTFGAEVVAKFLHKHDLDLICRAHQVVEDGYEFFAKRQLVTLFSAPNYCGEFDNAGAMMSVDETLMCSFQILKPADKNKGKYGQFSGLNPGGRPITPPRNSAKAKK
PP5 inh = PP5 phosphatase inhibitors, primary screen, biochemical, fluorescence; inhibition, % at 6.7 µM; AID 1987, 2009; purified PP5c, OMFP substrate fluorescence; Serine/threonine-protein phosphatase 5 (Homo sapiens), P53041; hit rate 0.18% among 320,000;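 active = inhibition above the campaign's mean inhibition across all tested compounds plus 3 SD, cut at about 9.5% in these data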;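 also: 0% = DMSO only and 100% = 100 µM cantharidin control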
PREPL inh = PREPL enzyme inhibitors, primary screen, biochemical, fluorescence polarization | hit rate 0.68% among 320,000 | recombinant PREPL, fluorescence polarization activity-based probe | inhibition, % at 5.96 µM | Prolyl endopeptidase-like (Homo sapiens), Q4J6C6; in the data active = inhibition above about 43%;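 also: 0% = enzyme with DMSO and 100% = wells lacking enzyme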
PP1 inh confirm = PP1 phosphatase inhibitors, confirmation, biochemical, fluorescence, OMFP substrate, triplicate | inhibition, % at 6.7 µM | shares compounds with PP1 counter | purified PP1alpha | hit rate 52% among 1,900;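 active = mean PP1 inhibition above a set limit taken from the earlier primary screen, cut at about 15% in these data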
PP5 inh counter = PP5 phosphatase inhibition by PP1 hits, confirmation, counter-screen for PP1 inhibitor project, biochemical, fluorescence, triplicate; AID 2360, 2010; inhibition, % at 6.7 µM; hit rate 4% among 1,900; shares compounds with PP1 counter; purified PP5c, OMFP fluorescence;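 active = mean PP5 inhibition over triplicate wells above about 9.5% taken from the earlier PP1 screen, limit read from the data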
Numbers without * were called inactive; x = no result given. The list is not random: actives were taken first. Their share in the collection is about 2.4%.

SMILES | NadD block | Rpn11 block | PP1 counter | PP5 inh | PREPL inh | PP1 inh confirm | PP5 inh counter
Cc1ccc(Cn2nc(C)c(NC(=O)c3cc(-c4ccc5c(c4)OCO5)on3)c2C)cc1 | x | x | 24.2* | 1.7 | 0.9 | 37.4* | -3.7
NC(=O)CC(NC(=O)Cc1ccc(Br)cc1)c1ccc(NCCc2ccccc2F)c([N+](=O)[O-])c1 (centres undefined) | -5.3 | 22.9 | 24.1* | 2.6 | -108.7 | 24.6* | -1.3
NC(=O)c1nn(-c2ccccc2)nc1NC(=O)CN1CCCCC1 | -3.7 | 2.0 | 47.4* | 4.3 | 6.3 | -5.0 | -6.2
NC(N)=NN=C1CCC(c2ccccc2)CC1 (centres undefined) | 0.7 | -5.1 | -0.1 | 4.6 | -4.6 | x | x
Cc1sc(N(C(=O)CCc2ccccc2)c2ccc(C(=O)O)cc2)nc1-c1ccccc1 | 16.3 | 1.7 | 19.5* | 4.7 | -9.0 | 15.2* | 0.2
COc1ccc(N2CCN(C(=O)CSc3ncnc4scc(-c5ccc(C)cc5)c34)CC2)cc1 | 20.5 | 6.0 | 25.9* | 2.6 | 2.8 | 18.9* | 0.9
CCCCCOc1ccc(NC(=O)C(=O)NCCCn2ccnc2)cc1 | 19.8 | -0.7 | 44.4* | 3.3 | 6.6 | 3.9 | -3.1
Cc1ccc2cc(C(c3nnnn3Cc3ccccc3)N3CCc4ccccc43)c(=O)[nH]c2c1 (centres undefined) | 17.3 | 7.6 | 10.0 | 0.6 | -2.0 | x | x
COc1ccc(C(=Cc2ccccc2[N+](=O)[O-])C(=O)O)cc1 | -6.5 | 2.5 | x | x | x | x | x
Cc1ccc(/C=C(\NC(=O)c2ccccc2)C(=O)N2CCCCC2)cc1 | -1.9 | -6.1 | -0.1 | 1.1 | 17.8 | x | x
Cc1ccc(C(NC(=O)C(C)C)c2cc([N+](=O)[O-])c3cccnc3c2O)cc1 (centres undefined) | 29.9 | 22.6 | 26.3* | 5.2 | 12.3 | 20.2* | -1.1
COc1cc(/C=C2/NC(=O)N(CC(=O)Nc3ccc(C)cc3)C2=O)ccc1Oc1ccc([N+](=O)[O-])cn1 | 21.0 | -7.6 | 19.4* | -1.2 | -1.2 | 23.4* | -2.2
CC1CCCN(S(=O)(=O)c2ccc(C(=O)Nc3nnc(C4=COCCO4)o3)cc2)C1 (centres undefined) | 13.1 | -2.0 | 19.2* | 4.2 | 4.0 | 1.5 | -3.7
COc1cnc(-c2ccccn2)nc1Oc1c(C)cccc1C | 6.5 | -3.8 | 18.8* | 1.1 | 42.2 | 25.2* | -1.7
CCCOc1ccc(C2C3=C(Nc4nc(N)[nH]c(=O)c42)c2ccccc2C3=O)cc1 (centres undefined) | 18.5 | 4.1 | 18.9* | -0.6 | 15.0 | 16.5* | 3.1
CC(C)OCCCNC(=O)C(Cc1ccccc1)NS(=O)(=O)c1ccc2c(c1)CCC(=O)N2 (centres undefined) | -3.3 | -4.4 | 2.2 | 0.4 | 6.7 | x | x
Cc1c(Nc2nc3ccccc3nc2NS(=O)(=O)c2cccc(Cl)c2)c(=O)n(-c2ccccc2)n1C | 10.8 | 5.6 | 0.7 | 1.6 | -6.4 | x | x
COc1ccc(Cn2c(O)c(C=Nc3ccccc3C(=O)O)c3ccccc3c2=O)cc1 | 15.8 | 14.8 | 7.0 | 1.3 | 15.3 | x | x
O=C(O)C1C2C=CC(O2)C1C(=O)Nc1ccc(S(=O)(=O)Nc2ccccc2)cc1 (centres undefined) | 2.4 | 6.9 | -1.7 | 1.4 | 1.7 | x | x
O=C(O)c1cc(-c2ccccc2)n(-c2ccc(F)cc2)n1 | -6.4 | -5.3 | 28.9* | 1.7 | 8.8 | 17.5* | -2.8
CCOc1ccc(S(=O)(=O)NCCC(=O)NCC(c2ccc(F)cc2)N2CCOCC2)cc1 (centres undefined) | 8.5 | -1.1 | -2.1 | -3.3 | -3.6 | x | x
Cc1cccc(NC(=O)CN2C(=O)N/C(=C/c3cc(C)n(-c4ccncc4)c3C)C2=O)c1 | 4.6 | 6.6 | 19.0* | 0.4 | 2.3 | 14.2 | -1.6
O=C1CC(=O)C(n2cncn2)C(c2cccc(Cl)c2)C1 (centres undefined) | -6.7 | -1.7 | 22.2* | 1.7 | -11.2 | -5.9 | -5.5
Cn1c(=O)c(=O)n(C)c2cc(S(=O)(=O)CCC(=O)Nc3ccccc3C(F)(F)F)ccc21 | 5.0 | 2.4 | x | x | x | x | x
COc1ccc(NC(=O)C2C3CCC(O3)C2C(=O)O)c(C)c1 (centres undefined) | -1.8 | -1.3 | 61.5* | 65.1* | 0.6 | 12.3 | 27.1*
SMILES | NadD block | Rpn11 block | PP1 counter | PP5 inh | PREPL inh | PP1 inh confirm | PP5 inh counter
COc1ccc(-c2nn(-c3ccccc3)cc2/C=N/NS(=O)(=O)c2ccccc2)cc1 | 3.0 | -1.5 | -3.9 | -2.4 | -0.9 | x | x
NS(=O)(=O)c1ccc(NC(=O)CSc2n[nH]c(=O)n2C2CC2)cc1 | -1.0 | 3.3 | -5.1 | 0.3 | 1.1 | x | x
Cc1cc(Br)ccc1NC(=O)C1C2CCC(O2)C1C(=O)O (centres undefined) | 1.6 | -2.7 | 54.8* | 62.6* | 10.4 | 9.3 | 16.3*
O=[N+]([O-])c1ccc(NC(=S)NCC(c2cccnc2)N2CCOCC2)cc1 (centres undefined) | -0.3 | -5.3 | -4.5 | 0.8 | 10.3 | x | x
COc1ccc2c(c1)[nH]c1c(N3CCSCC3)ncnc12 | -3.6 | 2.2 | -5.3 | 3.5 | 8.8 | x | x
C[C@H](CO)N1C[C@H](C)[C@@H](CN(C)S(=O)(=O)c2ccc(F)cc2)OCc2cn(nn2)CCCC1=O | 4.3 | -5.3 | x | x | x | x | x
Fc1ccc(Oc2nc(-c3ccccn3)nc3ccccc23)cc1 | 3.8 | -9.0 | 17.7* | -0.5 | -7.7 | 23.2* | -2.7
Cc1csc2nc(O)c(C(=O)NCCCc3ccccc3)c(=O)n12 | 5.4 | -3.2 | 20.1* | 1.1 | -2.6 | 13.4 | -5.1
CC(=O)Oc1c(I)cc(I)cc1C(=O)Nc1ccc(Cl)cc1 | 13.1 | 5.3 | 9.9 | 4.9 | 16.6 | x | x
Cc1ccccc1Cc1c(C)nc2nc(SCC(=O)NCCCN3CCCCC3)nn2c1C | -7.8 | -15.6 | -1.9 | 0.5 | 1.2 | x | x
Cc1cccc(OCc2nnc(SCC(=O)N3c4ccccc4CCc4ccccc43)o2)c1 | 0.3 | 7.4 | 19.0* | 2.4 | 23.7 | 4.3 | -0.8
CC(/C=C1\SC(=S)N(c2ccc(C(=O)O)cc2)C1=O)=C\c1ccccc1 | 14.0 | 4.4 | 43.6* | 1.1 | -7.2 | 31.3* | -4.1
COc1ccccc1NC(=O)CCS(=O)(=O)c1cc2c(cc1Cl)NC(=O)CO2 | 9.3 | 1.9 | 0.6 | 0.1 | -2.9 | x | x
Cc1cc(=O)oc2cc(OCC(=O)OCC(=O)N3CCC(C)CC3)ccc12 | 8.1 | -3.4 | -3.3 | -2.3 | -12.0 | x | x
C=CCSc1nc2c(sc3nc(C)cc(C)c32)c(=O)[nH]1 | 26.8 | 4.5 | -2.6 | -1.0 | 5.5 | x | x

Source: PubChem
